Bioassay records as filed in PubChem BioAssay.
Shown are actives, neighbours in structure and some others; about 4.1% of the full set was active somewhere.
DAX1 inh-1: DAX1 (NR0B1) inhibitors, primary screen, cell-based, HEK293, Gal4-DAX1, luciferase luminescence. Nuclear receptor subfamily 0 group B member 1 (Homo sapiens), P51843. HEK293 Gal4-DAX1 luciferase reporter. inhibition, % at 6.75 µM. actives 0.99% (n = 340,000). AID 504766, 2011;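 active = inhibition above the mean over all tested compounds plus 3 SD, cut at about 4.2% in these data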;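 also: 0% = DAX1-transfected cells with DMSO and 100% = empty-vector control cells with DMSO; inhibition shows as a rise in luminescence from relieved DAX1 repression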
Target sequence (P51843 207-470 limits assumed): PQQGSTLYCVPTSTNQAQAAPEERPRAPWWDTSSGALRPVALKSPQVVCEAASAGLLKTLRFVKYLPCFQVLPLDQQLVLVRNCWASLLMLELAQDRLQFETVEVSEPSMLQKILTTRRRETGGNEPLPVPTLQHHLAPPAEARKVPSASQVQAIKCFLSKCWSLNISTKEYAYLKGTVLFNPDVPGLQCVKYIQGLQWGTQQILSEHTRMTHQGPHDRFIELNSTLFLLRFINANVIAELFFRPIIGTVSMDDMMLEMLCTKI
hgDAF-12 ag: H. glycines DAF-12 receptor agonists, primary screen, cell-based, luminescence, HEK293, GAL4 fusion, UAS-luciferase | Nuclear hormone receptor DAF-12 (Heterodera glycines), GAL4 fusion | activation, % at 6.8 µM | HEK293 GAL4-hgDAF12 UAS-luciferase reporter, agonist luminescence; normalized to butyrate control | AID 687014, 2013 | actives 1.8% (n = 370,000);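 active = activation above a cutoff set at the mean of all screened compounds plus 3 SD, cut at about 10% in these data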;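 also: 0% = DMSO wells and 100% = sodium butyrate wells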
hcDAF12 agonist: H. contortus DAF-12 nuclear receptor activators, primary screen, cell-based, luminescence, HEK293, lit1-tk-luc reporter. activation, % at 6.8 µM. actives 1.4% (n = 370,000). AID 652067, 2013. HEK293 hcDAF-12 lit1-tk-luc reporter; 0% DMSO, 100% Δ7-dafachronic acid;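 active = activation above the mean of all tested compounds plus 3 SD, cut at about 5.5% in these data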;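 also: 100% = response to 3 µM Δ7-dafachronic acid high control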
ssDAF-12 act: S. stercoralis DAF-12 nuclear receptor activators, primary screen, cell-based, luminescence, HEK293, GRIP1 co-expression, lit1-tk-luc; Nuclear hormone receptor DAF-12 (Strongyloides stercoralis); HEK293 ssDAF-12/GRIP1 lit1-tk-luc reporter; % of 3 µM dafachronic acid response; activation, % at 6.8 µM; actives 1% (n = 370,000);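 active = activation above the mean over all tested compounds plus 3 SD, cut at about 0.9% in these data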;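 also: 0% = DMSO-only wells and 100% = 3 µM delta7-dafachronic acid wells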
DAX1 inh-2: DAX1 (NR0B1) inhibitors on StAR promoter, primary screen, cell-based, luminescence, SF-1 (NR5A1), full-length DAX-1; inhibition, % at 6.8 µM; AID 652010, 2013; HEK293T StAR-luciferase reporter, SF-1/DAX-1 repression relief; actives 1.1% (n = 370,000);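 active = inhibition above the mean over all tested compounds plus 3 SD, cut at about 3.6% in these data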;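 also: 0% = DAX-1 cells with DMSO and 100% = cells lacking DAX-1 with DMSO; higher inhibition means more luminescence from relief of DAX-1 repression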
The depositor's hits bear a star; · = not tested or not shown.

SMILES	DAX1 inh-1	hgDAF-12 ag	hcDAF12 agonist	ssDAF-12 act	DAX1 inh-2
O=C(CCNC(=O)Cn1ccc2ccccc2c1=O)NCCCN1CCOCC1	5.1*	2	0	-1	0
Cc1ccc(Nc2nnc(-c3ccccc3N)o2)cc1C	6.5*	11*	3	-1	1
O=C(COC(=O)c1cc2ccccc2cc1O)Nc1cccnc1Cl	0	2	4	1.0*	0
CCc1ccc(NC(=O)COc2coc(CN3CCN(c4ccccc4)CC3)cc2=O)cc1	0	0	1	-1	1
C=C(C)C1CC=C(C)/C(=N/NC(=O)c2cccc([N+](=O)[O-])c2)C1 (centres undefined)	1	4	1	-1	0
CC(C)(C)NC(=O)CON=C1c2ccccc2-c2ccccc21	-2	0	-5	-2	0
O=C(Nc1ccc(Cl)c(Cl)c1)c1cccc2c1-c1ccccc1C2=O	·	-1	4	0	0
COC(=O)C1CCc2c(ccc3c2CCCC3)C1=O (centres undefined)	4.4*	6	1	-1	4.3*
COc1ccc(N2C(=O)C(CC(N)=O)N(NC(=O)CCc3ccccc3)C2=O)cc1 (centres undefined)	5.9*	-1	1	-1	0
O=C(Cc1ccccc1)NC1CCCc2c1cnn2-c1ccc(F)cc1F (centres undefined)	·	0	-3	-2	·
CCCSc1nnc2nc(C)cc(C)n12	4.7*	1	-3	-1	1
CC1CCN(C(=O)CSc2nnc(-c3ccccc3F)o2)CC1	1	0	0	-1	0
Cc1nc2ccc(F)cc2cc1C(=O)NCC1CCCO1 (centres undefined)	0	-1	5.8*	0	0
O=C(Nc1ccc(N2C(=O)[C@@H]3[C@H](C2=O)[C@@H]2C=C[C@H]3C2)c(Cl)c1)c1ccccn1	·	12*	4	0	·
COc1ccc(OC)c(CN2C(=O)CCCC2(C)c2nnnn2C2CCCC2)c1 (centres undefined)	·	3	0	-1	0
O=C(c1cc([N+](=O)[O-])cc([N+](=O)[O-])c1)N1CCCc2ccccc21	0	-3	-1	-1	0
C/C(=N\NC(=O)c1ccccc1F)c1ccc(C#N)cc1	4.5*	5	1	-1	3
Cn1cccc1C(=O)OCc1cc(-c2ccco2)on1	3	10	2	0	4.3*
C=CCNC(=S)NNc1nc2c(c(=O)[nH]1)C1(CCCCC1)Cc1ccccc1-2	4.4*	2	-1	-1	1
O=C(Nc1ccc(Cl)cn1)c1ccc(Oc2ccccc2)cc1	1	13*	4	0	2
Cc1cccc(N2CC(O)(c3cccs3)[N+]3=C2CCCC3)c1C (centres undefined)	0	-3	0	-2	0
COc1ccccc1Cc1c(-c2ccc(F)cc2)nc2c3ccccc3ccn12	·	5	5.8*	0	0
O=C(Nc1nc(-c2cccs2)cs1)c1ccco1	2	11*	4	0	4.1*
CCn1c(SCC(=O)Nc2ccc(NC(C)=O)cc2)nc2c([nH]c3ccccc32)c1=O	1	1	5.6*	1.1*	0
Cc1onc(-c2ccccc2)c1C(=O)Nc1cccc(C#N)c1	2	11*	2	-2	-2
SMILES	DAX1 inh-1	hgDAF-12 ag	hcDAF12 agonist	ssDAF-12 act	DAX1 inh-2
CN1CCN(CCCNc2nc3ccccc3c3nc(-c4ccccc4)nn23)CC1	0	1	-2	-1	1
CC(=O)c1cc(-c2ccc3c(c2)OCO3)c(=O)n2c1CCC2	·	4	2	0	1
O=C(COc1cccnc1[N+](=O)[O-])c1c[nH]c2ccccc12	-1	2	5.9*	-1	0
COCC1CCCN(C(=O)c2cc(COc3ccc(C(C)=O)cc3)on2)C1 (centres undefined)	1	10	5.7*	-1	4.2*
CCn1c(=S)[nH]c2c(=O)n(C)c(=O)n(C)c21	0	-1	-1	-1	1
O=C(Nc1ccc(F)cc1)OCc1cn(Cc2ccc(F)cc2F)nn1	·	3	-2	-1	-1
COc1ccc(CCNC(=O)c2cc(C3CC3)nc3c2cnn3C(C)C)cc1	-1	2	0	-1	0
C[C@H]1[C@H](N(C)C)CC[C@@]23CCCN2C(=O)CCC[C@@H]13	·	-3	-1	-2	·
Cc1ccccc1/C=C/C1=NCCN1	-1	-4	0	1.2*	-1
C1CC1C(=NN=C(C1CC1)C1CC1)C1CC1	1	-5	1	-2	-1
O=c1[nH]c2c(s1)C=Nc1ccccc1N2	1	8	6.2*	0	3
C=CCNC(=O)c1ccsc1N	·	2	1	-1	4.2*
O=C(N/N=C/c1cccnc1)c1ccc2c(c1)OCCO2	1	11*	2	-1	1
CC1CCCCC1NC(=O)COc1ccccc1C#N (centres undefined)	0	6	0	-1	1
Clc1ccc(-c2nc(-c3ccncc3)no2)c(Cl)c1	4.9*	8	1	-1	0
COC(=O)C1=C(C)N(Cc2ccccc2C(F)(F)F)C(=NCc2ccc3c(c2)OCO3)NC1c1ccccc1 (centres undefined)	·	0	0	-1	0
CC(C)Oc1cccc(C(=O)NC(=S)Nc2ccccc2)c1	3	12*	2	0	2
COc1ccc(C2Nc3cccc4cccc(c34)N2)cc1Br	-1	2	5	1.1*	0
CNC(=S)NNc1ccccc1[N+](=O)[O-]	0	-4	4	0	0
Cc1ccc(-c2ccc(/C=N/O)o2)cc1[N+](=O)[O-]	-2	13*	0	-2	0
Cc1ccc(S(=O)(=O)N2CCCCC2)cc1NC(=O)COC(=O)Cc1c(F)cccc1Cl	-2	-1	6.1*	-2	0
O=C(C[n+]1cc(-c2ccc(Cl)cc2)n2c1CCC2)Nc1nc(-c2ccccc2)cs1	4.8*	5	0	0	0
